Laboratory results from the supplement of paper PMC8728848.
This excerpt belongs to a sample that is enriched for the strongest signals.

Experiments:
Assay in all cases: glycan array binding signal (z-score within array); higher = stronger binding
Settings in all cases: glycan notation: IUPAC condensed, linker removed
[1] = biological target: Glc(a1-4)Glc(a1-4)Glc(a1-4)Glc
Procedure, shortened: (§1)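 Glycan array binding is given as a within-array Z-score, which can be read as non-binding when negative. The arrays, 3228 of them, came from the Consortium for Functional Glycomics database and were retained only where the protein sequence was available. Z-scores were averaged across arrays of the same protein sequence at different concentrations or buffers and across linkers.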

[2] = biological target: GlcNAc(a1-4)Gal(b1-3)GlcNAc
Procedure, shortened: as §1

[3] = biological target: GlcNAc(a1-4)Gal(b1-4)GlcNAc(b1-3)Gal(b1-4)Glc
Procedure, shortened: as §1

[4] = biological target: GlcNAc(b1-2)Man(a1-3)[GlcNAc(b1-2)Man(a1-6)]Man(b1-4)GlcNAc(b1-4)GlcNAc
Procedure, shortened: as §1

[5] = biological target: GlcNAc(b1-2)[GlcNAc(b1-6)]Man(a1-6)[GlcNAc(b1-2)Man(a1-3)]Man(b1-4)GlcNAc(b1-4)GlcNAc
Procedure, shortened: as §1

[6] = biological target: GlcNAc(b1-3)Gal(b1-4)GlcNAc(b1-2)[GlcNAc(b1-3)Gal(b1-4)GlcNAc(b1-6)]Man(a1-6)[GlcNAc(b1-3)Gal(b1-4)GlcNAc(b1-2)Man(a1-3)]Man(b1-4)GlcNAc(b1-4)GlcNAc
Procedure, shortened: as §1

[7] = biological target: GlcNAc(b1-3)Gal(b1-4)GlcNAc(b1-3)[GlcNAc(b1-3)Gal(b1-4)GlcNAc(b1-3)]GalNAc
Procedure, shortened: as §1

[8] = biological target: Man(a1-2)Man(a1-3)[Man(a1-2)Man(a1-6)]Man(a1-6)[Man(a1-2)Man(a1-2)Man(a1-3)]Man
Procedure, shortened: as §1

Man(b1-4)GlcNAc = biological target: Man(b1-4)GlcNAc
Procedure, shortened: as §1

[9] = biological target: Neu5Ac(a2-3)Gal(b1-3)GlcNAc(b1-2)Man(a1-3)[Neu5Ac(a2-3)Gal(b1-3)GlcNAc(b1-2)Man(a1-6)]Man(b1-4)GlcNAc(b1-4)GlcNAc
Procedure, shortened: as §1

[10] = biological target: Neu5Ac(a2-3)Gal(b1-3)GlcNAc(b1-4)Gal(b1-4)Glc
Procedure, shortened: as §1

[11] = biological target: Neu5Ac(a2-3)Gal(b1-4)GlcNAc(b1-3)Gal(b1-4)GlcNAc(b1-3)Gal(b1-4)GlcNAc
Procedure, shortened: as §1

[12] = biological target: Neu5Ac(a2-3)Gal(b1-4)GlcNAc(b1-6)[Gal(b1-3)]GalNAc
Procedure, shortened: as §1

[13] = biological target: Neu5Ac(a2-3)Gal(b1-4)[Fuc(a1-3)]GlcNAc(b1-3)Gal(b1-4)[Fuc(a1-3)]GlcNAc(b1-3)Gal(b1-4)[Fuc(a1-3)]GlcNAc
Procedure, shortened: as §1

[14] = biological target: Neu5Ac(a2-3)[Neu5Ac(a2-6)]GalNAc
Procedure, shortened: as §1

[15] = biological target: Neu5Ac(a2-6)Gal(b1-4)GlcNAc(b1-2)[Neu5Ac(a2-6)Gal(b1-4)GlcNAc(b1-6)]Man(a1-6)[Neu5Ac(a2-6)Gal(b1-4)GlcNAc(b1-2)Man(a1-3)][GlcNAc(b1-4)]Man(b1-4)GlcNAc(b1-4)GlcNAc
Procedure, shortened: as §1

[16] = biological target: Neu5Ac(a2-6)Gal(b1-4)GlcNAc(b1-3)Gal(b1-3)GlcNAc
Procedure, shortened: as §1

[17] = biological target: Neu5Ac(a2-6)Gal(b1-4)GlcNAc(b1-3)Gal(b1-4)GlcNAc(b1-6)[Gal(b1-3)]GalNAc
Procedure, shortened: as §1

[18] = biological target: Neu5Ac(a2-6)Gal(b1-4)GlcNAc(b1-3)Gal(b1-4)[Fuc(a1-3)]GlcNAc(b1-3)Gal(b1-4)[Fuc(a1-3)]GlcNAc
Procedure, shortened: as §1

[19] = biological target: Neu5Ac(a2-6)Gal(b1-4)GlcNAc(b1-3)[Neu5Ac(a2-6)Gal(b1-4)GlcNAc(b1-6)]GalNAc
Procedure, shortened: as §1

[20] = biological target: Neu5Ac(a2-6)Gal(b1-4)GlcNAc(b1-6)[Gal(b1-3)]GalNAc
Procedure, shortened: as §1

[21] = biological target: Neu5Ac(a2-6)GlcNAc(b1-4)GlcNAc
Procedure, shortened: as §1

[22] = biological target: Neu5Ac(a2-6)GlcNAc(b1-4)GlcNAc(b1-4)GlcNAc
Procedure, shortened: as §1

[23] = biological target: Neu5Ac(a2-8)Neu5Ac(a2-3)Gal(b1-4)Glc
Procedure, shortened: as §1

[24] = biological target: Neu5Ac(a2-8)Neu5Ac(a2-8)Neu5Ac(a2-3)Gal(b1-4)Glc
Procedure, shortened: as §1

[25] = biological target: Neu5Ac(a2-8)Neu5Gc(a2-3)Gal(b1-4)GlcNAc
Procedure, shortened: as §1

[26] = biological target: Neu5Gc(a2-3)Gal(b1-4)GlcNAc(b1-3)Gal(b1-4)GlcNAc(b1-2)Man(a1-3)[Neu5Gc(a2-3)Gal(b1-4)GlcNAc(b1-3)Gal(b1-4)GlcNAc(b1-2)Man(a1-6)]Man(b1-4)GlcNAc(b1-4)GlcNAc
Procedure, shortened: as §1

[27] = biological target: Neu5Gc(a2-8)Neu5Gc(a2-6)Gal(b1-4)GlcNAc
Procedure, shortened: as §1

B1: SfaEH (Escherichia coli), Q1RDG5 (protein)
chain: LLCRNNQTGQVFNSGDTSFRVNVSPVVQYDKSISVLDLSQLVSCQNEDSTGQNYDYLKILKGSGFSPALDTKTYGRLDFTSRPTGYARQLPLQFDLQVTEAFYQYGVWKPFPAKLYLYPAPGVFGKVINNGDLLATLYVNKFSTKGQEAGERNFTWRFYATNDVYIQTGTCRVSSNNVKVDLPSYPGGPVTVPLTVRCDQTQSVSYTLSGPVTGSGNTVFANTAASGSGGVGIQLSDNVGPVPAGQPRSLGQVGSSPVSLGLKASYALTGQASPTPGAVQSVINVTFSYN
Which results are given for B1?
glycan array binding signal (z-score) [1]: -0.651; glycan array binding signal (z-score) [2]: -0.403; glycan array binding signal (z-score) [3]: -0.748; glycan array binding signal (z-score) [4]: 0.345; glycan array binding signal (z-score) [5]: -0.668; glycan array binding signal (z-score) [6]: 2.3; glycan array binding signal (z-score) [7]: 0.026; glycan array binding signal (z-score) [8]: 0.008; glycan array binding signal (z-score) (Man(b1-4)GlcNAc): -0.49; glycan array binding signal (z-score) [9]: -0.547; glycan array binding signal (z-score) [10]: -0.421; glycan array binding signal (z-score) [11]: 7.11; glycan array binding signal (z-score) [12]: 2.32; glycan array binding signal (z-score) [13]: 0.9; glycan array binding signal (z-score) [14]: 3.69; glycan array binding signal (z-score) [15]: -0.534; glycan array binding signal (z-score) [16]: -0.233; glycan array binding signal (z-score) [17]: 0.079; glycan array binding signal (z-score) [18]: -0.154; glycan array binding signal (z-score) [19]: 2.22; glycan array binding signal (z-score) [20]: 0.841; glycan array binding signal (z-score) [21]: -0.508; glycan array binding signal (z-score) [22]: 1.19; glycan array binding signal (z-score) [23]: 0.69; glycan array binding signal (z-score) [24]: 0.437; glycan array binding signal (z-score) [25]: -0.786; glycan array binding signal (z-score) [26]: -0.442; glycan array binding signal (z-score) [27]: 2.33
